PubChem BioAssay AID1159580 (chemical genetic matrix, 2015)
In all, about 5,500 compounds went through this assay and about 2,000 (36%) were called active. Not shown: some 18% with an inconclusive outcome. Cut-off read from the data, not from the text of the source: active = normalized growth mostly below about 0.91 (no sharp cut-off); inconclusive = no clear call, values can overlap the other calls; inactive = mostly above about 0.92. This is one part of the list.

Assay: chemical genetic growth profiling, strain panel (AID 1159580);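 note: tested at 20 µM; growth read once vehicle control cultures reached saturation at 30 °C; 1 = growth at the plate median or of vehicle wells; lower values mean less growth of the strain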
Conditions: growth OD
[1] = S. cerevisiae deletion strains, locus YAL013W, strain DEP1, stronger effect = lower value
[2] = S. cerevisiae deletion strains, locus YBR229C, strain ROT2, stronger effect = lower value
[3] = S. cerevisiae deletion strains, locus YDL101C, strain DUN1, stronger effect = lower value
[4] = S. cerevisiae deletion strains, locus YEL061C, strain CIN8, stronger effect = lower value
[5] = S. cerevisiae deletion strains, locus YHR030C, strain SLT2, stronger effect = lower value
[6] = S. cerevisiae deletion strains, locus YJR043C, strain POL32, stronger effect = lower value
[7] = S. cerevisiae deletion strains, locus YKL190W, strain CNB1, stronger effect = lower value
[8] = S. cerevisiae deletion strains, locus YLR039C, strain RIC1, stronger effect = lower value
[9] = S. cerevisiae deletion strains, locus YLR262C, strain YPT6, stronger effect = lower value
[10] = S. cerevisiae deletion strains, locus YMR263W, strain SAP30, stronger effect = lower value
[11] = S. cerevisiae deletion strains, locus YMR307W, strain GAS1, stronger effect = lower value
[12] = S. cerevisiae deletion strains, locus YNL153C, strain GIM3, stronger effect = lower value
[13] = S. cerevisiae deletion strains, locus YPL241C, strain CIN2, stronger effect = lower value
[14] = S. cerevisiae strains, strain wild type, stronger effect = lower value

Measured: normalized growth

O=C(COC(=O)c1ccccc1Nc1ccccc1)c1ccc(Cl)cc1
inactive: [1] 0.978 | [2] 0.99 | S. cerevisiae deletion strains, locus YCL061C, strain MRC1, stronger effect = lower value 0.993 | [3] 0.986 | S. cerevisiae deletion strains, locus YDR150W, strain NUM1, stronger effect = lower value 0.9 | [4] 0.993 | S. cerevisiae deletion strains, locus YGR078C, strain PAC10, stronger effect = lower value 0.982 | S. cerevisiae deletion strains, locus YGR229C, strain SMI1, stronger effect = lower value 0.98 | [5] 1.01 | S. cerevisiae deletion strains, locus YHR087W, strain rtc3, stronger effect = lower value 0.974 | S. cerevisiae deletion strains, locus YJL187C, strain SWE1, stronger effect = lower value 0.997 | [6] 0.98 | S. cerevisiae deletion strains, locus YJR075W, strain HOC1, stronger effect = lower value 1 | [7] 0.988 | [8] 0.944 | S. cerevisiae deletion strains, locus YLR058C, strain SHM2 (second series), stronger effect = lower value 0.992 | S. cerevisiae deletion strains, locus YLR085C, strain ARP6, stronger effect = lower value 1.02 | [9] 0.987 | S. cerevisiae deletion strains, locus YML094W, strain GIM5, stronger effect = lower value 0.956 | S. cerevisiae deletion strains, locus YMR219W, strain ESC1, stronger effect = lower value 0.988 | [10] 0.927 | [11] 0.987 | [12] 0.993 | S. cerevisiae deletion strains, locus YNL298W, strain CLA4 (second series), stronger effect = lower value 1 | S. cerevisiae deletion strains, locus YNL322C, strain KRE1, stronger effect = lower value 0.966 | S. cerevisiae deletion strains, locus YNR030W, strain Alg12, stronger effect = lower value 0.99 | S. cerevisiae deletion strains, locus YOL006C, strain TOP1, stronger effect = lower value 0.964 | S. cerevisiae deletion strains, locus YPL055C, strain LGE1, stronger effect = lower value 0.921 | [13] 0.9 | S. cerevisiae deletion strains, locus YPR135W, strain CTF4, stronger effect = lower value 1.01 | [14] 0.985

COC(=O)Oc1ccccc1C(=O)O
inactive: [1] 1.02 | S. cerevisiae deletion strains, locus YBR021W, strain FUR4, stronger effect = lower value 0.976 | [2] 1.01 | S. cerevisiae deletion strains, locus YCL029C, strain bik1, stronger effect = lower value 1.01 | S. cerevisiae deletion strains, locus YDL035C, strain GPR1, stronger effect = lower value 0.995 | S. cerevisiae deletion strains, locus YDL074C, strain BRE1, stronger effect = lower value 1.04 | [3] 1.02 | S. cerevisiae deletion strains, locus YDL134C, strain PPH21, stronger effect = lower value 0.991 | S. cerevisiae deletion strains, locus YDL185W, strain tfp1, stronger effect = lower value 1.01 | S. cerevisiae deletion strains, locus YDL192W, strain arf1, stronger effect = lower value 1.02 | S. cerevisiae deletion strains, locus YDR101C, strain arx1, stronger effect = lower value 1.01 | S. cerevisiae deletion strains, locus YDR162C, strain NBP2, stronger effect = lower value 0.99 | S. cerevisiae deletion strains, locus YDR318W, strain mcm21, stronger effect = lower value 1.01 | S. cerevisiae deletion strains, locus YDR388W, stronger effect = lower value 1.01 | S. cerevisiae deletion strains, locus YDR502C, strain sam2, stronger effect = lower value 1.01 | [4] 1.01 | S. cerevisiae deletion strains, locus YER110C, stronger effect = lower value 1.03 | S. cerevisiae deletion strains, locus YER155C, strain BEM2, stronger effect = lower value 1.01 | S. cerevisiae deletion strains, locus YER167W, strain BCK2, stronger effect = lower value 1.01 | S. cerevisiae deletion strains, locus YGL078C, strain dbp3, stronger effect = lower value 1.01 | S. cerevisiae deletion strains, locus YGL086W, strain mad1, stronger effect = lower value 1.01 | S. cerevisiae deletion strains, locus YGL248W, strain PDE1, stronger effect = lower value 1.01 | S. cerevisiae deletion strains, locus YGR135W, strain pre9, stronger effect = lower value 1.01 | S. cerevisiae deletion strains, locus YGR252W, strain gcn5, stronger effect = lower value 1.01 | [5] 1.01 | S. cerevisiae deletion strains, locus YHR079C, strain IRE1 (second series), stronger effect = lower value 1.01 | S. cerevisiae deletion strains, locus YHR094C, strain hxt1, stronger effect = lower value 1.02 | S. cerevisiae deletion strains, locus YHR129C, strain ARP1, stronger effect = lower value 1.01 | S. cerevisiae deletion strains, locus YHR200W, strain rpn10, stronger effect = lower value 1.02 | S. cerevisiae deletion strains, locus YIL066C, strain RNR3, stronger effect = lower value 0.987 | S. cerevisiae deletion strains, locus YIL073C, strain SPO22, stronger effect = lower value 1.03 | S. cerevisiae deletion strains, locus YIL125W, strain kgd1, stronger effect = lower value 1.02 | S. cerevisiae deletion strains, locus YIR030C, strain dcg1, stronger effect = lower value 1.01 | S. cerevisiae deletion strains, locus YJL095W, strain BCK1, stronger effect = lower value 1.05 | S. cerevisiae deletion strains, locus YJL134W, strain LCB3, stronger effect = lower value 1.01 | S. cerevisiae deletion strains, locus YJL168C, strain set2, stronger effect = lower value 1.03 | S. cerevisiae deletion strains, locus YJL187C, strain SWE1 (second series), stronger effect = lower value 1.02 | [6] 0.983 | S. cerevisiae deletion strains, locus YKL009W, strain mrt4, stronger effect = lower value 1.01 | S. cerevisiae deletion strains, locus YKL068W, stronger effect = lower value 1 | S. cerevisiae deletion strains, locus YKL085W, strain MDH1 (second series), stronger effect = lower value 1.01 | S. cerevisiae deletion strains, locus YKL085W, strain MDH1, stronger effect = lower value 1.01 | [7] 1.02 | S. cerevisiae deletion strains, locus YKR001C, strain vps1, stronger effect = lower value 1.01 | [8] 1.02 | S. cerevisiae deletion strains, locus YLR058C, strain SHM2, stronger effect = lower value 1.01 | S. cerevisiae deletion strains, locus YLR102C, strain apc9, stronger effect = lower value 1.02 | [9] 1.04 | S. cerevisiae deletion strains, locus YLR268W, strain sec22, stronger effect = lower value 1.02 | S. cerevisiae deletion strains, locus YLR330W, strain CHS5, stronger effect = lower value 1.01 | S. cerevisiae deletion strains, locus YLR342W, strain FKS1 (second series), stronger effect = lower value 0.995 | S. cerevisiae deletion strains, locus YLR371W, strain rom2, stronger effect = lower value 1.02 | S. cerevisiae deletion strains, locus YLR418C, strain cdc73, stronger effect = lower value 1.06 | S. cerevisiae deletion strains, locus YML016C, strain PPZ1, stronger effect = lower value 0.999 | S. cerevisiae deletion strains, locus YML032C, strain rad52, stronger effect = lower value 1.01 | S. cerevisiae deletion strains, locus YML124C, strain tub3, stronger effect = lower value 1.01 | S. cerevisiae deletion strains, locus YMR078C, strain ctf18, stronger effect = lower value 1.02 | S. cerevisiae deletion strains, locus YMR223W, strain ubp8, stronger effect = lower value 1.01 | [10] 1.03 | [11] 1.06 | S. cerevisiae deletion strains, locus YNL067W, strain RPL9B, stronger effect = lower value 1.07 | S. cerevisiae deletion strains, locus YNL128W, strain TEP1, stronger effect = lower value 1.02 | [12] 1.03 | S. cerevisiae deletion strains, locus YNL233W, strain BNI4, stronger effect = lower value 1.01 | S. cerevisiae deletion strains, locus YNL250W, strain rad50, stronger effect = lower value 1.04 | S. cerevisiae deletion strains, locus YNL271C, strain bni1, stronger effect = lower value 1.02 | S. cerevisiae deletion strains, locus YNL298W, strain CLA4, stronger effect = lower value 1.02 | S. cerevisiae deletion strains, locus YNL307C, strain MCK1, stronger effect = lower value 1.02 | S. cerevisiae deletion strains, locus YNR052C, strain pop2, stronger effect = lower value 1.02 | S. cerevisiae deletion strains, locus YOL012C, strain htz1 0.797 | S. cerevisiae deletion strains, locus YOL147C, strain pex11, stronger effect = lower value 1.02 | S. cerevisiae deletion strains, locus YOR061W, strain CKA2, stronger effect = lower value 1.01 | S. cerevisiae deletion strains, locus YOR069W, strain VPS5, stronger effect = lower value 1.01 | S. cerevisiae deletion strains, locus YOR136W, strain idh2, stronger effect = lower value 1.02 | S. cerevisiae deletion strains, locus YOR144C, strain elg1, stronger effect = lower value 1.02 | S. cerevisiae deletion strains, locus YOR184W, strain ser1, stronger effect = lower value 1.02 | S. cerevisiae deletion strains, locus YOR316C, strain cot1, stronger effect = lower value 1.02 | [13] 1 | S. cerevisiae deletion strains, locus YPR119W, strain clb2, stronger effect = lower value 1.02 | S. cerevisiae deletion strains, locus YPR141C, strain kar3, stronger effect = lower value 1.03 | S. cerevisiae deletion strains, locus YPR163C, strain tif3, stronger effect = lower value 1.01 | S. cerevisiae deletion strains, locus YPR167C, strain met16, stronger effect = lower value 1.01 | S. cerevisiae deletion strains, strain wtn01, stronger effect = lower value 1.01 | [14] 1.02
